Compound activity deposited in PubChem by National Center for Advancing Translational Sciences (NCATS).
Rows were chosen to be rich in hits. Some 1.6% of all compounds tested hit in one or more screens of this group.
hERG WT inh = blocks the wildtype human KCNH2 potassium channel; activity change, % at 1.84 µM; U2OS, BacMam KCNH2, thallium flux FluxOr; stronger effect = lower value; AID 720551; 340,000 tested, 0.37% active;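 active means maximum activity change below -70%; inconclusive means maximum activity change between -70% and -50%; inactive means maximum activity change above -50%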; further: on the % scale 0 is the no-effect control and ±100 the full control effect
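U2OS cells transduced with wild-type KCNH2 virus are loaded with FluxOr dye for 45 min, and thallium flux is measured in kinetic reads before and after stimulation buffer. Rate constants are normalized to DMSO controls.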
GRP78 ERSR act = induces the endoplasmic reticulum stress response in human glioma cells; U87-MG GRP78 promoter luciferase reporter, 16 h; Potency, µM, for the others: top-dose activation, usual class: activators; 420,000 tested, 0.02% active; AID 602332; active means well fitted activation curve with a large enough effect; inconclusive means small, poorly fitted or top-dose-only effect; inactive means no such curve, though single readings can be large or run the other way; further: potency means the concentration at half of the fitted maximal effect; series mostly up to about 76 µM; % of control where 0% means no effect; nearly all actives have a fitted effect of over 35% in size
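Stably transfected U87-MG human glioma cells carrying a GRP78-based luminescent sensor were seeded at 1000 cells/well, pin-dosed with compounds and incubated 16 h. Luciferase reagent was then added, and end-point luminescence was read after 10 min at room temperature.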
pAkt inh = inhibitors of Akt phosphorylation | Neuro2A IGF-stimulated pAkt S473 HTRF, 20 min; stronger effect = lower value | activity change, % for hits at 50 µM | 360,000 tested, 0.32% active | AID 651550; in the data active means activity change below about -80%; inconclusive means mostly about -51% to -80%; further: on the % scale 0 is the no-effect control and ±100 the full control effect
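Neuro2A cells (4,500/well, DMEM with 0.5% FBS) were treated with compound at a single 50 µM final concentration, stimulated with 6 nM IGF for 20 min at 37 °C, and lysed. Phospho-Akt Ser473 was read by HTRF as 665/615 ratio ×10^4.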
gsp antag = antagonizes gsp, the McCune-Albright syndrome mutation; gsp-mutant cells, cAMP HTRF, 30 min; Potency, µM (top dose mostly 76.9 µM), for the others: top-dose activity change, negative = inhibition, most hits filed as inhibitors; 340,000 tested, 0.4% active; AID 624288; calls by dose curve; cell line not stated here;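 further: intracellular cAMP measured with PDE inhibitor Ro 20-1724 present during compound exposure; potency means the concentration at half of the fitted maximal effect; on the % scale 0 is the no-effect control and ±100 the full control effect; nearly all actives have a fitted effect of over 65% in size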
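Cells in G418 medium, seeded 16-24 h, 37C; buffer exchange to DPBS + 1 mM CaCl2, 0.5 mM MgCl2, 0.05% BSA; cpds in DMSO + […] (300 uM stock), 30 min 37C; HTRF cAMP detection.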
gsp ag = agonists of gsp mutant (McCune-Albright syndrome); 340,000 tested, 0.13% active; AID 624287; Potency, µM (series often up to 76.9 µM), inactives show top-dose activation (cAMP increase), actives largely listed as activators; gsp mutant cells, cAMP HTRF, 30 min; active means well fitted activation curve with a large enough effect; inconclusive means small, poorly fitted or top-dose-only effect, or another doubt; inactive means no such curve, though single readings can be large or run the other way; cell line not stated here;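 further: phosphodiesterase inhibitor Ro 20-1724 added with compounds to block cAMP breakdown; potency means the concentration at half of the fitted maximal effect; nearly all actives have a fitted effect of over 60% in size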
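Cells in DMEM/10% FBS with G418 were pretreated with compounds in DMSO plus […] (300 uM stock) for 30 min at 37C. cAMP was measured by HTRF (cAMP-d2 plus anti-cAMP antibody-K) after 30 min at room temperature.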
KCNH2 3.1 block = inhibitors of human KCNH2 3.1 potassium channel isoform; U2OS KCNH2 3.1, thallium flux FluxOr; stronger effect = lower value; activity change, % (tested at about 1.8 µM); 340,000 tested, 0.95% active;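 active means maximum activity change below -70%; inconclusive means maximum activity change from -70% to -50%; inactive means maximum activity change above -50%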;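 further: thallium influx rate constant from kinetic fluorescence after stimulation buffer; on the % scale 0 is the no-effect control and ±100 the full control effect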
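Thallium flux read-out: FluxOr dye with Red40 quencher in HBSS/HEPES, 45 min at RT. Rate constants from kinetic reads were normalized to positive and negative DMSO controls. Cells: U2OS virally expressing the 3.1 isoform.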
* = called active by the depositor; i = inactive; ? = inconclusive; . = no result shown; [ ] = another dose, or the depositor's remark.

SMILES	hERG WT inh	GRP78 ERSR act	pAkt inh	gsp antag	gsp ag	KCNH2 3.1 block
Fc1cccc(Cl)c1CSC1=NCCS1	-7.1	6.5%	i	-22.1%	-11.9%[15.4 µM]	-1.4
CCN(CC)S(=O)(=O)c1cccc(NC(=O)Nc2cccc(C(F)(F)F)c2)c1	5.2	-3.7%	i	31.6µM*	-33.4%	-13.4
CN1CCN(c2nc3c(c(=O)n(C)c(=O)n3C)n2Cc2cccc3ccccc23)CC1	0.6	-3.6%	i	2.5%	25.1µM*	-2.4
CN1[C@@H]2CCC[C@@H]1CC(NC(=O)c1nn(C)c3ccccc13)C2 (stereo not given in full)	.	-0.8%	.	.	.	.
CCCS(=O)(=O)NCc1c(C)ncc2c1CCN(C(=O)/C=C/c1ccc(F)cc1F)C2	.	-4.4%	.	.	.	.
COc1ccc(CCNC(=O)CSc2nnc(C(C)N(C)C)n2Cc2ccccc2)cc1OC (stereo not given)	-30.4	-3.0%	i	5.2%	0.7%[15.4 µM]	-71.2*
CC(C)NC(=O)c1cn([C@H]2CC[C@@H](NC(=O)/C=C/c3cccs3)CC2)nn1	.	-2.4%	.	.	.	.
CN(C)/[N+]([O-])=N\Oc1cc(OC(=O)c2ccc(N)cc2)c([N+](=O)[O-])cc1[N+](=O)[O-]	.	-0.3%	.	.	.	.
COc1ccc(CN2CCC(N(CCc3ccccc3)Cc3ccccc3)CC2)c(OC)c1	-72.4*	-9.1%	i	3.7%	-3.7%[15.4 µM]	-107.1*
CCOC(=O)c1nn(-c2ccccc2)c2nnc(Cc3ccc(Cl)cc3)c(=O)n12	1.8	0.0%	i	-1.6%	13.3%[15.4 µM]	-1.6
COc1ccc(C(OCC(O)CNC(C)c2ccccc2)c2ccc(OC)cc2)cc1 (stereo not given)	-13.6	-5.3%	i	4.0%	?	-76.3*
CN(C)c1ccc(/C=N/NC(=O)c2nnn(-c3nonc3N)c2CN2CCCCCC2)cc1	6.6	-2.7%	i	-26.2%	4.6%	-37.8
Cc1cccc(N2C(=O)C(O)=C(C(=O)c3cccs3)C2c2ccc(C(C)C)cc2)n1 (stereo not given)	-6.8	-2.2%	i	-10.3%	7.4%[15.4 µM]	0.4
CCCCOC(=O)CSc1n[nH]c(=O)[nH]c1=O	3.7	0.1%	-123.8%*	6.6%	-32.5%	2.9
OC1OC[C@H](O)[C@@H](O)[C@H]1O (stereo not given in full)	.	-8.6%	.	.	.	.
COc1ccc(CNCCC(c2ccc(F)cc2)c2ccc(OC)cc2)cc1 (stereo not given)	-132.5*	-3.9%	i	9.5%	-36.8%	-87.3*
O=C(NCc1ccccc1)NC1CC2CCC(C1)N2Cc1ccco1 (stereo not given)	17.8	-1.9%	i	17.7%	-0.6%	-11.4
Cc1nn(-c2nc(-c3ccco3)cc(C(F)(F)F)n2)c(C)c1Cl	1.1	-5.2%	-115.9%*	12.2%	-37.1%	-3.1
CCN(CC)CCNC(=O)c1cnn(-c2ncc3c(n2)-c2ccc(OC)cc2CC3)c1C	.	5.3%	.	.	.	.
COc1ccc(-c2ccnc(SCC(=O)c3ccc(OC)c(OC)c3)n2)cc1	-12.2	-4.9%	i	0.9%	17.2%	-106.5*
Cc1cccc(N2CCN(C(=O)CCS(=O)(=O)c3ccc4c(c3)NC(=O)CO4)CC2)c1C	-2.8	-7.1%	i	31.6µM*	-20.7%	-7.1
O=C1c2ccccc2-c2onc3c(N4CCN(CCO)CC4)cc(N4CCN(C(=O)c5ccco5)CC4)c1c23	9.3	-19.5%	i	17.8µM*	-12.8%[15.4 µM]	-4.4
CC(=O)Nc1ccc(C(=O)N2CCCC(n3cc(C(=O)NCC(C)C)nn3)C2)cc1 (stereo not given)	.	0.3%	.	.	.	.
CCC1CN(Cc2cccc3nccnc23)Cc2cc(OC)ccc2O1 (stereo not given)	.	-1.7%	.	.	.	.
O=C(Nc1ccc(F)cc1)c1cncs1	-17.7	-2.0%	i	11.1%	14.1%[15.4 µM]	3.7
Cc1cccc(OCCCC(=O)Nc2nnc(C3CCCO3)s2)c1C (stereo not given)	3.4	-3.9%	i	5.2%	14.4%	-2.5
Cc1cccc(N2CCN(C(=O)C3CCN(c4nnc(-n5cccc5)s4)CC3)CC2C)c1 (stereo not given)	-2.3	-1.9%	i	28.2µM*	-14.8%	1.1
Cn1c2ccccc2c(=O)c2cc(C#Cc3ccccn3)ccc21	.	3.7%	i	3.5%	.	.
O=C(OCc1cccc([N+](=O)[O-])c1)c1cnccn1	-11.3	-2.4%	i	15.9%	5.62µM*	8.5
COc1ccc(OC)c(C2C(C(=O)Nc3nc4ccccc4s3)=C(C)NC3=C2C(=O)CCC3)c1 (stereo not given)	-3.8	12.7%	.	31.6µM*	-15.4%	6.5
